Inconclusive results are not listed. Unmarked numbers belong to inactive results. Activity calls are given as the source filed them. Calls come from the whole dose curve; as a rule, active = well fitted inhibition curve with a large enough effect; inconclusive = small, poorly fitted or top-dose-only effect; inactive = no such curve, though single readings can be large or run the other way.
Biological target: N-terminal Xaa-Pro-Lys N-methyltransferase 1 (Homo sapiens) (UniProt Q9BV86)
Experiment: qHTS Assay for Inhibitors of N-terminal methyltransferase 1 (NTMT1): MTaseGlo Assay Confirmatory Screen, Round 1
Details: Recombinant NTMT1, MTase-Glo SAH luminescence; series mostly up to 57.1 µM; activity change, negative = inhibition: at the top concentration
Excerpt: Assay Submitter (PI): Rong Huang Ph.D, Purdue University, West Lafayette, IN 47907 The N-terminal methytransferase 1 is the first methyltransferase that methylates protein alpha-N-amines and plays an important role in regulating cell mitosis, chromatin interactions and DNA repair. It is observed to be over-expressed in various cancer patient tissues like malignant melanoma and colorectal cancer tissues. Knockdown of NTMT1 in cancer cells causes cell mitotic defects and enhances sensitivity to DNA damaging chemotherapeutics. […] These critical cellular processes in which NTMT1 is implicated, coupled with emerging links to cellular dysfunction, strengthen the inference that NTMT1 is a compelling novel anticancer target. Progress have been made in understanding the molecular properties of NTMT1 and the biological consequences of protein alpha-N-terminal methylation, but there are no specific small molecule probes available for NTMT1 to fully characterize its MTase activity. To address this unmet need, a panel of assay is created and established to enable quantitative high-throughput screening (qHTS) for novel, potent, and selective small molecule NTMT1 inhibitors. Two orthogonal qHTS that use different reagents (ThioGlo vs. MTaseGlo) are developed for primary robotic screening against the NCATS chemical library of more than 400,000 small molecules. Identified inhibitors are reacquired, validated, and further characterized. MTaseGlo Assay is a luminescence screen that measure the activity of methyltransferases based on the reaction product S-adenosyl homocysteine (SAH). The substrate SAM is converted to SAH upon enzyme activation. MTase-Glo reagent and detection solution convert SAH to ATP and measure the light from the luciferase reaction. […] Early Translation Branch (ETB) National Center for Advancing Translational Sciences (NCATS) National Institute of Health (NIH)
Materials: NTMT1 enzyme, substrate SPKRIA, control peptide RCC1-6 is provided by the Huang laboratory. MTaseGlo Assay: In brief, 3 µL of enzyme mixture (final concentrations of 125 nM and 100 µM for NTMT1 and SAM, respectively) into all wells of a 1,536-well solid-bottom white plate (Greiner Bio One, Monroe, NC). 23 nL of DMSO or Ac-RCC1-10 (final concentration range 234 nM to 143 microM) was transferred via Wako Pin-tool (Wako Automation, Richmond, VA) and incubated (RT) for ~15 minutes. Next, 1 µL of substrate (final concentration 1 µM) or buffer was dispensed, and the reaction proceeded for 30 minutes (RT, protected from light) followed by a 1 microL addition of [5X] MTase-Glo Reagent(R). Samples were incubated (RT, protected from light) for 30 minutes to allow for SAH to be converted to ADP, followed by a 5 microL addition of [1X] MTase-Glo Detection Solution(R) to allow for ADP to be converted to ATP, which was then detected with a luciferase reaction. Samples were centrifuged for 15 seconds at 1,000 RPM's, followed by a RT incubation for 30 minutes. Plates were then read using Luminescence optics on a ViewLux detector. Data were normalized to no-enzyme (0% activity) and no-inhibitor (DMSO; 100%) controls, and the resulting percent inhibition data were fitted to a 4-parameter Hill equation using Graphpad Prism.
Potency is the fitted concentration of half-maximal effect.

N-terminal Xaa-Pro-Lys N-methyltransferase 1 (Homo sapiens), sequence (Q9BV86 whole entry, looked up): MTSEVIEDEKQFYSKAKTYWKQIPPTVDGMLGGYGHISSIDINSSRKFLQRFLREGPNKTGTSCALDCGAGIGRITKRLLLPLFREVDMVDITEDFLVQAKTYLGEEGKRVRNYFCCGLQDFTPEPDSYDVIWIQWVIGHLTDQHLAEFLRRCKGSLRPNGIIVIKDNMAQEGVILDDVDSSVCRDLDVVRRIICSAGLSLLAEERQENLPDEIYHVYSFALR

SMILES | Potency | activity change, negative = inhibition
OC[C@H]1O[C@@H](n2cnc3cncnc32)[C@H](O)[C@@H]1O | 13.7 µM (active) | 
Nc1ncnc2c1ncn2[C@@H]1O[C@H](C(=O)NC2CC2)[C@@H](O)[C@H]1O |  | 4.71%
Nc1nc(Cl)nc2c1ncn2[C@@H]1O[C@H](CO)[C@@H](O)[C@H]1O |  | 0.309%
Nc1ncnc2c1ncn2[C@@H]1O[C@H](CO)C(O)[C@H]1O (stereo not given in full) |  | 89.3%
Nc1ncnc2c1ncn2[C@@H]1O[C@H](C[C@@H](N)CC[C@H](N)C(=O)O)[C@@H](O)[C@H]1O |  | 3.5%
COc1cc2nc(N3CCN(C)CC3)nc(NC3CCN(C)CC3)c2cc1OC |  | -8.09%
OC[C@H]1O[C@@H](n2cnc3c(Nc4ccccc4)ncnc32)[C@H](O)[C@@H]1O |  | -5.64%
COc1cc2c(NC3CCN(C(C)C)CC3)nc(N3CCCN(C(C)C)CC3)nc2cc1OCCCN1CCCCC1 |  | -18%
CCCN(C)CCCOc1cc2nc(N3CCCN(C)CC3)nc(NC3CCN(C)CC3)c2cc1OC |  | -17.5%
Nc1ncnc2c1[nH]c(=O)n2C1CC(O)C(CO)O1 (stereo not given) |  | 3.61%
C=C1O[C@@](CO)(n2cnc3c(N)ncnc32)[C@H](O)[C@@H]1O |  | 2.37%
CC(C)(COP(=O)(O)OP(=O)(O)OC[C@H]1O[C@@H](n2cnc3c(N)ncnc32)[C@H](O)[C@@H]1OP(=O)(O)O)[C@H](O)C(=O)NCCC(=O)NCCS |  | 34%
Nc1nc(Cl)nc2c1ncn2[C@@H]1O[C@H](CO)[C@@H](O)[C@@H]1F |  | -0.202%
Nc1ncnc2c1ncn2[C@@H]1O[C@H](CO)[C@@H](O)[C@H]1O |  | 43.9%
COc1cc2c(NC3CCN(C)CC3)nc(N3CCCN(C)CC3)nc2cc1OCCCCN | 15.3 µM (active) | 
COc1cc2nc(N3CCCN(C)CC3)nc(NC3CCOCC3)c2cc1OC |  | 10.6%
Nc1nc(Nc2ccccc2)nc2c1ncn2[C@@H]1O[C@H](CO)C(O)[C@H]1O (stereo not given in full) |  | 4.1%
C[S+](CCC(N)C(=O)O)CC1O[C@@H](n2cnc3c(N)ncnc32)C(O)C1O (stereo not given in full) |  | 424%
COc1cc2nc(N3CCCN(C)CC3)nc(NC3CCCCC3)c2cc1OC |  | 41.1%
CSc1ncnc2c1ncn2C1OC(CO)C(O)C1O (stereo not given) | 30.6 µM (active) | 

SMILES | Potency | activity change, negative = inhibition
Nc1ncnc2c1nc(Cl)n2[C@@H]1O[C@H](CO)[C@@H](O)[C@@H]1O |  | 4.43%
Nc1nc(=S)c2ncn([C@H]3O[C@@H](CO)[C@@H](O)[C@@H]3O)c2[nH]1 |  | 4.07% [at 27.6 µM]
Nc1ncnc2c1ncn2[C@@H]1O[C@H](C(=O)N2CCN(CC(=O)Nc3cccc4c3CNC4=O)CC2)[C@@H](O)[C@H]1O |  | -9.79%
COc1cc2c(NC3CCN(C)CC3)nc(N3CCCCC3)nc2cc1OCCOCCN(C)C |  | -9.13%
COc1cc2nc(N3CCN(C)CC3)nc(NC3CCCCC3)c2cc1OC |  | -5.59%
NC[C@H]1O[C@@H](n2cnc3c(N)ncnc32)[C@H](O)[C@@H]1O | 19.3 µM (active) | 
COc1cc2c(NC3CCN(C)CC3)nc(N3CCCCC3)nc2cc1OCCCN(C)C |  | -13.2%
Nc1ncnc2c1ncn2[C@H]1O[C@@H](CO)[C@@H](O)[C@H]1N |  | 2.75%
C=CCNc1nc(NC2CCN(C)CC2)c2cc(OC)c(OC)cc2n1 |  | -15.4%
O=c1[nH]cnc2c1ncn2C1O[C@H](CO)[C@@H](O)[C@H]1O (stereo not given in full) |  | 6.52%
COc1cc2c(NC3CCN(C(C)C)CC3)nc(N3CCC(F)(F)CC3)nc2cc1OCCCN1CCCC1 |  | -1.55%
CNC(=O)c1cnn(-c2nc(N)c3ncn([C@@H]4O[C@H](CO)[C@@H](O)[C@H]4O)c3n2)c1 |  | 5.01%
CNc1nc(NC2CC2)c2cc(OC)c(OC)cc2n1 |  | 3.67%
OC[C@@H]1O[C@@H](n2cnc3c(NCc4ccco4)ncnc32)[C@H](O)[C@H]1O |  | 51.5%
Nc1ncnc2c1ncn2C1C[C@H](O)[C@@H](CO)O1 (stereo not given in full) |  | 1.97%
Nc1ncnc2c1ncn2[C@@H]1O[C@H](COP(=O)(O)O)[C@@H](O)[C@@H]1O |  | 920% [at 27.6 µM]
Nc1nc(Cl)nc2c1ncn2[C@@H]1O[C@H](CO)C(O)[C@H]1O (stereo not given in full) |  | -0.316%
COc1cc2c(NC3CCN(C(C)C)CC3)nc(N3CCCN(C)CC3)nc2cc1OCCCN(C)C |  | -19.3%
Nc1nc2c(ncn2[C@@H]2O[C@H](CO)[C@@H](O)[C@@H]2O)c(=O)[nH]1 |  | 1.02%
COc1cc2c(NC3CCN(C)CC3)nc(N3CCCN(C)CC3)nc2cc1OCCN(C)C |  | -13.6%

— PubChem BioAssay AID1347145 (National Center for Advancing Translational Sciences (NCATS), 2019)
